PubChem BioAssay AID493194 (Broad Institute, 2011)
Results with a measured potency or affinity are listed apart. Inconclusive results are not listed.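 Rule for the calls: active = a valid curve of falling signal whose half-effect concentration is at most ten times the top tested dose; inconclusive = flat curve at 30 to 70% inhibition, or poor fit; inactive = signal rise, flat within 30%, or potency beyond limit.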

Target: Scavenger receptor class B member 1 (Mus musculus) (UniProt Q61009)
Assay: inhibitors of SR-BI mediated HDL lipid uptake, dose response, ldlA[mSR-BI] cells, fluorescence, cherry pick (AID 493194);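 note: CHO cells lacking LDL receptor and overexpressing mouse SR-BI; cellular uptake of fluorescently labeled HDL measured as cell fluorescence; 0% = median of neutral control wells and -100% = median of positive control wells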
Details: CHO ldlA[mSR-BI] DiI-HDL uptake fluorescence, 3 h; series mostly up to 35 µM; activity change, negative = inhibition: at the top concentration

Sequence of Scavenger receptor class B member 1 (Mus musculus) (Q61009 whole entry, looked up): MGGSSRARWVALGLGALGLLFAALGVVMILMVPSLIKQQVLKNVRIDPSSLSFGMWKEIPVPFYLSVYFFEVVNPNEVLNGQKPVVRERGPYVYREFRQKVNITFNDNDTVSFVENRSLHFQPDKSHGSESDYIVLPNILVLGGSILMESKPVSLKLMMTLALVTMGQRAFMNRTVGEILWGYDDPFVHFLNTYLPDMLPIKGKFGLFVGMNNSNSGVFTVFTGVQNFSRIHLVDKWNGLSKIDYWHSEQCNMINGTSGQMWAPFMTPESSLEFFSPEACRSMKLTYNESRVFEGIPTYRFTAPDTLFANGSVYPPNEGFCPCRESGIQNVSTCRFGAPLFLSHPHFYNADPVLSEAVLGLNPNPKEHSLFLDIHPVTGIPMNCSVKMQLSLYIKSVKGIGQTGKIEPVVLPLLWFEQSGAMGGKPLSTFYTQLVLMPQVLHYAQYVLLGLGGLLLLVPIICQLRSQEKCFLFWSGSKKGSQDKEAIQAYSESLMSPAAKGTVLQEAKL

Activity change, negative = inhibition, inactive:
N#Cc1ccccc1S(=O)(=O)N1CCN(C(=O)C2CC(=O)N(c3ccc4c(c3)OCCO4)C2)CC1 (centres undefined) -4.49%, COc1ccc(-c2[nH]c(-c3ccc(F)cc3)nc2SCC(=O)NC2CCCC2)cc1 -26.3%, Cc1ccc(C)c(N2CCN(CCCNC(=O)Cn3c(=O)c4cccn4c4cccnc43)CC2)c1 2.88%, Cc1sc(NC(=O)Cc2ccc3c(c2)OCO3)nc1-c1ccc2c(c1)CCN2C(=O)c1cccc(F)c1 -23.7%, COc1ccc(OCCSc2nnc(-c3cccnc3)n2N)cc1 -6.66%, CC(C)C(=O)N1CCc2cc(-c3csc(N)n3)ccc21 -22.1%, Cc1ccccc1-c1cc(C(=O)NCc2cccc(Br)c2)nn1CC1CC(c2cccc([N+](=O)[O-])c2)=NO1 (centres undefined) 17.5%, COc1ccc(N2CC(C(=O)NCCc3ccc(Cl)cc3)CC2=O)c(OC)c1 (centres undefined) -7.36%, O=C(Nc1ccc(N2CCOCC2)cc1)c1cccc(S(=O)(=O)N2CCC(Cc3ccccc3)CC2)c1 21.7%, CCOc1ccccc1NC(=O)N1C2CCCC1CC(NC(=O)C1CC1)C2 (centres undefined) 31.7%, COc1ccc(COC(=O)c2ccc(Br)c(S(=O)(=O)N3CCOCC3)c2)cc1F -34.5%, CCN(C(=O)COC(=O)c1c(C)c(-c2ccccc2)nc2ccccc12)C1CCS(=O)(=O)C1 (centres undefined) -16.4%, CCC(C)c1ccccc1N1CC(C(=O)N2CCN(S(=O)(=O)c3ccccc3Br)CC2)CC1=O (centres undefined) -7.79%, CNc1nc(-c2ccc3c(c2)CCN3C(=O)CC(C)(C)C)c(C)s1 -8.51%, CCOC(=O)C1=CN(c2cccc(F)c2)C=C(C(=O)OCC)C1c1cc(OC)c(O)c([N+](=O)[O-])c1 14.7%, Cc1ccc(-n2nc(C)c3c(C(=O)OCC(=O)N(C)C4CCS(=O)(=O)C4)cc(-c4ccccc4)nc32)cc1 (centres undefined) -0.532%, O=C1NCCOC(=O)[C@H](Cc2ccc(F)cc2)C/C=C\C[C@@H]1CC(=O)N(CCO)Cc1ccccc1 24.5%, COc1cc2c(cc1OC)-c1cc(OCc3ccccc3Cl)nc(=O)n1CC2 3.79%, COc1ccc2sc(-c3ccc(N(C)C)cc3)c(C#Cc3cncn3C)c2c1 10.8%, CCCCCCC(=O)Nc1nc(C)c(-c2csc(Nc3ccc(Cl)cc3)n2)s1 8.24%, Cc1ccc(NC(=O)CSc2nnc([C@H](C)NC(=O)OC(C)(C)C)o2)c(C)c1 -7.58%, Cc1ccc(OCc2cc(C(=O)N3CCCC(O)C3)no2)cn1 (centres undefined) 103%, O=C(Cc1cccs1)NCCSc1c(-c2ccc(Cl)cc2)[nH]c2ccccc12 -31.7%, O=C(NNC(=O)c1ccccc1O)c1ccc(S(=O)(=O)Nc2ccccc2)cc1 -1.35%
